Compound activity deposited in PubChem BioAssay by National Center for Advancing Translational Sciences (NCATS).
Most compounds without a hit are left out; they make up all but 11% or so of the library.
G9a inh: qHTS Assay for Inhibitors of Histone Lysine Methyltransferase G9a. Histone-lysine N-methyltransferase EHMT2 (Homo sapiens), Q96KQ7. G9a H3K9 monomethylation, AlphaScreen, 2 h. Potency, µM (titrated, usually from 102 µM), inactives show at the highest dose activity, negative = inhibition, hits mostly inhibitors. 350,000 tested, 8.8% active; note: potency is the fitted concentration of half-maximal effect; % is set by controls: 0 for no effect and ±100 for the full control effect; nearly all actives have a fitted effect of over 75% in size
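Chemiluminescent proximity detection of H3K9 monomethylation, read after 10 min bead incubation in the dark. Reaction: 20 nM G9a, 500 nM biotin-H3K9 peptide, 20 uM SAM cofactor, 2 h, room temperature, following 15 min enzyme-compound preincubation.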
L3MBTL1 block: qHTS Assay for the Inhibitors of L3MBTL1; AID 485360, 2010; 230,000 tested, 0.66% active; Potency, µM (highest dose often 57.1 µM), for inactives: top-dose activity, negative = inhibition, hits mostly inhibitors; AlphaScreen L3MBTL1–H3K9me1 peptide binding; note: potency is the fitted concentration of half-maximal effect; % is set by controls: 0 for no effect and ±100 for the full control effect; nearly all actives have a fitted effect of over 60% in size
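L3MBTL1 50 nM + b-AHA-H3(1-15)K9me1 75 nM, 30 min RT; compound added, 30 min RT; streptavidin donor/Ni-chelate acceptor beads 10 ug/mL each final, 30 min RT dark; AlphaScreen read.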
JMJD2A Tudor inh: qHTS Assay for Inhibitors of JMJD2A-Tudor Domain. Lysine-specific demethylase 4A (Homo sapiens), O75164. AlphaScreen JMJD2A-Tudor / H3K4me3 peptide binding. Potency, µM (highest dose often 114 µM), without a hit: at the highest dose activity change, negative = inhibition, usual class: inhibitors. 390,000 tested, 4.4% active. AID 504339, 2011; note: potency is the fitted concentration of half-maximal effect; % is set by controls: 0 for no effect and ±100 for the full control effect; nearly all actives have a fitted effect of over 50% in size
BAZ2B block: qHTS Assay for Inhibitors of BAZ2B | 360,000 tested, 4.4% active | AlphaScreen BAZ2B-H3K14Ac peptide displacement | AID 504333, 2011 | Potency, µM (titrated, usually from 114 µM), for the others: top-dose activity change, negative = inhibition, most hits filed as inhibitors; note: potency is the fitted concentration of half-maximal effect; % is set by controls: 0 for no effect and ±100 for the full control effect; nearly all actives have a fitted effect of over 60% in size
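Compounds, titrated to a top concentration of 110 uM, were incubated 30 min at room temperature with preformed BAZ2B/acetyl-K14 H3 peptide complex (50 nM each). Proximity signal was measured by AlphaScreen after 20 min with beads.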
HP1b chromo inh: HTS for Inhibitors of HP1-beta Chromodomain Interactions with Methylated Histone Tails | Potency, µM (titrated, usually from 114 µM), for the others: at the top dose activity change, negative = inhibition, usual class: inhibitors | AlphaScreen HP1-beta / biotin-H3K9me3 peptide binding | AID 540317, 2011 | 390,000 tested, 0.56% active | Chromobox protein homolog 1 (Homo sapiens), P83916; note: potency is the fitted concentration of half-maximal effect; nearly all actives have a fitted effect of over 70% in size
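AlphaScreen: HP1-beta (50 nM) preformed 30 min with biotin-H3(1-18)K9me3 peptide (50 nM) in PBS pH 7.4, 0.01% Tween-20. Compound added for 30 min at RT, then streptavidin donor/nickel chelate acceptor beads (10 ug/mL) for 30 min.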
PI5P4Ka inh: qHTS for Inhibitors of phosphatidylinositol 5-phosphate 4-kinase (PI5P4K); Phosphatidylinositol 5-phosphate 4-kinase type-2 alpha (Homo sapiens), P48426; PI5P4Kalpha enzyme, ADP-Glo luminescence, 60 min; stronger effect = lower value; max response, %; 330,000 tested, 1.2% active; AID 652105, 2013; active = max response of -50% or lower; inconclusive = between -30% and -50%; inactive = -30% or higher; note: value at the top dose of about 77 µM; % is set by controls: 0 for no effect and ±100 for the full control effect
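Controls without substrate or without enzyme flank wells where PI5P4Kalpha converts substrate using 5 microM ATP (final). Incubation lasts 60 minutes at room temperature; ADP formed is read by ADP-Glo luminescence.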
* hit, by the source's call; ? = inconclusive; · = no result given; [ ] = another dose, or the depositor's remark. Unless noted, calls come from the whole dose curve; as a rule, active = well fitted inhibition curve with a large enough effect; inconclusive = small, poorly fitted or top-dose-only effect; inactive = no such curve, though single readings can be large or run the other way.

SMILES | G9a inh | L3MBTL1 block | JMJD2A Tudor inh | BAZ2B block | HP1b chromo inh | PI5P4Ka inh
Cc1cc(C)c2c(N)c(C(=O)N3CCCCCC3)sc2n1 | ? | · | 35µM* | ? | 2% | ?
CCCc1nnc(NC(=O)c2cc(=O)c3ccccc3o2)s1 | -4%[59 µM] | · | 1% | -11% | 34% | ·
CCCC(=O)Nc1ccc2nc(SCCOc3ccccc3)sc2c1 | 6%[59 µM] | · | -9% | ? | 47% | ·
CS(=O)(=O)CCC(C(=O)Nc1cccc(C(F)(F)F)c1)N1Cc2ccccc2C1=O (configuration not stated) | -3%[59 µM] | · | -22% | 3% | 33% | ·
Cc1ccc(-c2n[nH]c3c2CCC3)cc1 | -6% | · | -5% | -4% | 21% | 8
COc1ccc(N=C2SC(CC(=O)Nc3ccc(OC)cc3OC)C(=O)N2C)cc1 (configuration not stated) | -28%[12.7 µM] | -9% | -15% | 2% | 18% | ·
CC(C)(C)c1nnc(NC(=O)CCn2cnc3ccccc3c2=O)s1 | 2% | 1% | -5% | -22% | 38% | -2
O=C(Nc1ccc(Cl)cc1)C(NS(=O)(=O)c1cccs1)c1ccccc1 (configuration not stated) | 9%[59 µM] | · | -19% | -15% | 20% | ·
CCCN1CCc2nc(N3CCN(c4ncccn4)CC3)ncc2C1 | 32µM* | · | 89µM* | 50µM* | 26% | ·
CCOc1ccc(NC(=O)c2c(NCc3cccs3)sc3c2CCC(C)C3)cc1 (configuration not stated) | ? | · | ? | -38% | 26% | ·
COC(=O)c1c(NC(=O)c2ccc([N+](=O)[O-])o2)sc2c1CCN(C(C)C)C2 | ? | · | ? | -33% | 3% | -1
NC(=S)NN=C(c1ccc(Br)cc1)C1CC1 | · | · | 0.79µM* | · | ? | -1
O=C(Nc1ccc(O)c(C(=O)O)c1)Oc1ccccc1 | 50µM* | 9% | -21% | -1% | 29% | ?
O=C(CNCCCO)Nc1cc(C(F)(F)F)cc(NC(=O)CNCCCO)c1Cl | 11µM* | -1% | -12% | 10% | 34% | -3
Cc1ccc(C(=O)NC2(C(F)(F)F)C(=O)Nc3c2c(=O)[nH]c(=O)n3CCc2ccccc2)cc1 (configuration not stated) | -7%[59 µM] | · | -10% | -10% | 13% | ·
O=C(CSc1nc2ccccc2c(=O)[nH]1)Nc1ccc([N+](=O)[O-])cc1 | · | 0% | -12% | · | 38% | -14
CCc1ccccc1NS(=O)(=O)c1ccc2c(c1)OCC(C(=O)N1CCCC1)O2 (configuration not stated) | 1%[59 µM] | · | -10% | -14% | 33% | ·
O=C(O)c1cc(-c2ccccc2)n[nH]1 | 13%[59 µM] | -17% | -6% | 8% | 50% | ·
O=C(O)Cc1c(C(=O)O)[nH]c2ccc(C(=O)O)cc12 | 50µM* | · | -11% | ? | 34% | 4
CCOc1ccc(N(CC(=O)N/N=C/c2ccc(OC(C)C)cc2)S(C)(=O)=O)cc1 | ? | -2% | ? | 56µM* | 1% | 0
CCCn1c(=O)c2sccc2n2c(CCCC(=O)NC3CCC(C)CC3)nnc12 (configuration not stated) | 1%[59 µM] | · | -16% | -3% | 17% | ·
O=C(NCC1CCCO1)c1c[nH]c2ccc(S(=O)(=O)Nc3cccc(C(F)(F)F)c3)cc2c1=O (configuration not stated) | 1%[59 µM] | · | 0% | 2% | 40% | ·
CCOC(=O)c1c(NC(=O)CSc2ccccc2C(=O)O)sc(C)c1C | -38% | -21% | -30% | 50µM* | -1% | -24
CS(=O)(=O)N1CCC(C(=O)O)CC1 | 0% | · | -13% | 5.6µM* | 13% | ·
CC[C@H](C)[C@@H]1NC(=O)c2cc([N+](=O)[O-])cc(I)c2NCC[C@@H](C(N)=O)NC(=O)[C@H](CCCN=C(N)N)NC1=O | 14µM* | 2% | -28% | ? | 34% | 0
CCc1ccccc1N1CC(c2nc3ccccc3n2CC(C)C)CC1=O (configuration not stated) | 5%[59 µM] | · | -17% | -3% | 0% | ·
